Source: PubChem BioAssay
IEC-6 tox-1: kills IEC-6 intestinal cells in KLF5 counter-screen | inhibition, % at 5 µM | actives 0.78% (n = 290,000) | IEC-6 cytotoxicity, luminescence viability; in the data active = inhibition above about 22%;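 note: 0% = plate median of test compound wells and 100% = cytotoxic reference compound wells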
KLF5 inhibitor: kruppel-like factor 5 inhibition; DLD-1 KLF5 promoter-luciferase reporter, luminescence; inhibition, % at 5 µM; actives 0.23% (n = 290,000); AID 1700;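 active = inhibition above a per-plate limit of that plate's mean compound inhibition plus 3 SD, cut at about 60% in these data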;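 note: 0% = DMSO wells and 100% = LY294002 at 200 µM; higher means less KLF5 promoter-driven luciferase light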
Ba/F3 V617F tox: loss of viability in JAK2V617F-driven Ba/F3 cells. Ba/F3 EpoR-JAK2V617F viability, ATP luminescence. inhibition, % at 5.6 µM. actives 1.1% (n = 220,000);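 active = inhibition above the campaign mean plus 3 SD over all tested compounds, cut at about 24% in these data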;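 note: cytokine-independent growth of Ba/F3 cells driven by EpoR plus mutant JAK2; 0% = DMSO-treated cells and 100% = JAK inhibitor I control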
aSyn 5UTR inh: 5' untranslated region of α-synuclein, MLPCN primary screen; actives 0.82% (n = 300,000); alpha-synuclein 5'UTR reporter, inhibitor activity; inhibition, % (tested at 7.5 µM); in the data active = inhibition above about 60%;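 note: H4 neuroglioblastoma cells stably carrying SNCA 5'UTR luciferase fusion; 0% = DMSO wells and 100% = positive control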
BaF3 tox: reduces parental Ba/F3 cell viability, JAK2V617F counter-screen. CellTiter-Glo ATP luminescence. inhibition, % at 5.6 µM. actives 1.1% (n = 220,000). AID 1486;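 active = inhibition above a per-campaign cutoff, the mean inhibition of all tested compounds plus 3 SD, cut at about 27% in these data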;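 note: 0% = DMSO wells and 100% = JAK Inhibitor I control wells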
APP 5UTR inh: APP translation inhibition. SH-SY5Y APP 5'UTR-luciferase reporter, luminescence. inhibition, % at 2 µM. actives 0.82% (n = 190,000);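 active = inhibition above a set limit, derived from the sample mean plus 3 SD, cut at about 45% in these data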
KLF5 inh confirm: KLF5 inhibition, confirmation assay | shares compounds with KLF5 inhibitor | DLD-1 KLF5 promoter firefly luciferase reporter, luminescence | inhibition, % at 4 µM | actives 79% (n = 610);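 active = inhibition above a set limit taken from the earlier primary screen, cut at about 63% in these data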;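 note: 0% = DMSO wells and 100% = LY294002 at 200 µM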
IEC-6 tox-2: rat IEC-6 cytotoxicity, KLF5 inhibitor counter-screen; inhibition, % at 4 µM; shares compounds with KLF5 inhibitor; actives 56% (n = 610); IEC-6 rat intestinal cells, viability luminescence; in the data active = inhibition above about 23%;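 note: cells exposed to compounds for 48 hours before viability read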
Numbers without * were called inactive. Hits are enriched below; roughly 2.2% of the tested compounds scored in any of these assays.

Results for O=C(O)c1ccc(N/N=C/c2ccc3nccnc3c2)cc1 ?
IEC-6 tox-1: 3; KLF5 inhibitor: 98*; Ba/F3 V617F tox: 5; aSyn 5UTR inh: 94*; BaF3 tox: 2; KLF5 inh confirm: 103*; IEC-6 tox-2: 2

How did CN1CCN(S(=O)(=O)c2ccc(N(C)Cc3ccc(OC(F)F)cc3)c([N+](=O)[O-])c2)CC1 do in these assays?
aSyn 5UTR inh: 6

Results for Cc1ccc(OCCSc2ncnc3nc[nH]c23)cc1 ?
IEC-6 tox-1: 0; KLF5 inhibitor: -107; Ba/F3 V617F tox: 1; aSyn 5UTR inh: -67; BaF3 tox: 7; APP 5UTR inh: -100

How did C/C(=N\NC(=O)c1ccccc1NC(=O)c1ccc(Cl)cc1)c1ccncc1 do in these assays?
IEC-6 tox-1: 13; KLF5 inhibitor: 65*; Ba/F3 V617F tox: 19; aSyn 5UTR inh: 28; BaF3 tox: 21; APP 5UTR inh: -62; KLF5 inh confirm: 107*; IEC-6 tox-2: 67*

What do the screens show for `Cc1ccc(Nc2nc(C)c(CCC(C)C)c(=O)[nH]2)cc1`?
IEC-6 tox-1: -5; KLF5 inhibitor: -1; Ba/F3 V617F tox: 2; aSyn 5UTR inh: -94; BaF3 tox: 5; APP 5UTR inh: -11

How did c1ccc(-c2ccc(-c3nc(-c4ccccn4)no3)cc2)cc1 do in these assays?
IEC-6 tox-1: 8; KLF5 inhibitor: 84*; Ba/F3 V617F tox: 12; aSyn 5UTR inh: 147*; BaF3 tox: 12; APP 5UTR inh: 46*; KLF5 inh confirm: 104*; IEC-6 tox-2: 14

How did COc1cccc2c1C(CO)N1C(C#N)C3CC(C(=O)O)C(C1C2)N3C (stereo not drawn) do in these assays?
IEC-6 tox-1: 100*; KLF5 inhibitor: 110*; Ba/F3 V617F tox: 94*; BaF3 tox: 95*; KLF5 inh confirm: 109*; IEC-6 tox-2: 100*

How did C/C(=N\NC(=O)c1cc(-c2cccc(OC(C)C)c2)nc2ccccc12)c1cccnc1 do in these assays?
IEC-6 tox-1: -3; KLF5 inhibitor: -28; aSyn 5UTR inh: 17

Results for O=C(CSc1nnc2ccccn12)Nc1ccc(S(=O)(=O)N2CCOCC2)cc1 ?
IEC-6 tox-1: 0; KLF5 inhibitor: -6; Ba/F3 V617F tox: -4; aSyn 5UTR inh: -12; BaF3 tox: -1; APP 5UTR inh: 14

How did CCOC(=O)CN1C2=NCCN2c2ccccc21 do in these assays?
IEC-6 tox-1: -2; KLF5 inhibitor: 79*; Ba/F3 V617F tox: -1; aSyn 5UTR inh: 13; BaF3 tox: 0; APP 5UTR inh: -1; KLF5 inh confirm: 3; IEC-6 tox-2: 8

How did CN(C)S(=O)(=O)c1ccc(NC(=O)N2CCN(c3cccc(C(F)(F)F)c3)CC2)cc1 do in these assays?
IEC-6 tox-1: 4; KLF5 inhibitor: 24; Ba/F3 V617F tox: 4; aSyn 5UTR inh: 49; BaF3 tox: 11; APP 5UTR inh: 0

Results for COc1ccccc1C(=O)Nc1ccc2c(c1)nc(CCNC(C)=O)n2C ?
IEC-6 tox-1: -1; KLF5 inhibitor: -53; Ba/F3 V617F tox: 3; aSyn 5UTR inh: -73; BaF3 tox: 6; APP 5UTR inh: -63

How did CCN(c1ccc(OC)cc1)S(=O)(=O)c1csc(C(N)=O)c1 do in these assays?
IEC-6 tox-1: -4; KLF5 inhibitor: -15; aSyn 5UTR inh: 11

Results for O=C(CN1CCCCCC1)Nc1ccccc1OC(F)F ?
IEC-6 tox-1: -2; KLF5 inhibitor: -25; aSyn 5UTR inh: 1

What do the screens show for `CC1CCN(c2ccc(-c3cccc(NC(=O)C(F)(F)F)c3)nn2)CC1`?
IEC-6 tox-1: 14; KLF5 inhibitor: 84*; aSyn 5UTR inh: 103*; KLF5 inh confirm: 88*; IEC-6 tox-2: 23*

Results for CCC(C)Nc1nc(C)nc2c1oc1ccccc12 (stereo not drawn) ?
IEC-6 tox-1: 2; KLF5 inhibitor: -9; Ba/F3 V617F tox: -2; aSyn 5UTR inh: 5; BaF3 tox: 1

Results for COc1cc(/C=N/NS(=O)(=O)c2ccc(C)cc2)ccc1OCc1ccc(C(=O)O)cc1 ?
IEC-6 tox-1: -4; KLF5 inhibitor: 78*; Ba/F3 V617F tox: -1; aSyn 5UTR inh: 84*; BaF3 tox: 3; APP 5UTR inh: 33; KLF5 inh confirm: 16; IEC-6 tox-2: 2

How did CC(=O)c1ccc(OCC(C)C)c(CC(C(N)=O)C(N)=O)c1 do in these assays?
IEC-6 tox-1: -6; KLF5 inhibitor: -9; Ba/F3 V617F tox: 0; aSyn 5UTR inh: 4; BaF3 tox: 6; APP 5UTR inh: -4

How did CC(C)(C)c1ccc(-c2noc(CCC(N)=O)n2)cc1 do in these assays?
IEC-6 tox-1: 6; KLF5 inhibitor: 86*; Ba/F3 V617F tox: 5; aSyn 5UTR inh: 91*; BaF3 tox: 6; APP 5UTR inh: 72*; KLF5 inh confirm: 85*; IEC-6 tox-2: -4

How did Cn1c(SCc2ccc([N+](=O)[O-])cc2)nnc1-c1ccncc1 do in these assays?
IEC-6 tox-1: -4; KLF5 inhibitor: 10; aSyn 5UTR inh: 6

Results for Cc1ccccc1OCC(=O)NNC(=O)Nc1ccccc1 ?
IEC-6 tox-1: 2; KLF5 inhibitor: -25; Ba/F3 V617F tox: -2; aSyn 5UTR inh: 25; BaF3 tox: 4; APP 5UTR inh: -8

Results for CCOC(=O)[C@@H]1[C@H]2COc3ccccc3[C@@H]2N2C(=O)N(c3ccc(F)cc3)C(=O)[C@]12C ?
aSyn 5UTR inh: 5

How did Cc1ccc(-c2nc3cc(NC(=O)C(C)C)ccc3o2)cc1C do in these assays?
IEC-6 tox-1: 5; KLF5 inhibitor: -147; Ba/F3 V617F tox: -3; aSyn 5UTR inh: 61; BaF3 tox: 3; APP 5UTR inh: -160

What do the screens show for `Cc1ccc(Sc2c(CO)c(-c3ccccc3)nn2C)cc1`?
IEC-6 tox-1: 86*; KLF5 inhibitor: 72*; Ba/F3 V617F tox: 80*; aSyn 5UTR inh: -86; BaF3 tox: 82*; APP 5UTR inh: 95*; KLF5 inh confirm: 84*; IEC-6 tox-2: 56*

Results for COc1cc(/C=N/O)ccc1OCc1ccc(C(=O)O)cc1 ?
IEC-6 tox-1: 0; KLF5 inhibitor: 84*; Ba/F3 V617F tox: 0; aSyn 5UTR inh: 116*; BaF3 tox: 4; APP 5UTR inh: 82*; KLF5 inh confirm: 95*; IEC-6 tox-2: 0

How did COc1ccc(S(=O)(=O)Nc2cccc(-c3ccc4nncn4n3)c2)cc1F do in these assays?
IEC-6 tox-1: 59*; KLF5 inhibitor: 70*; Ba/F3 V617F tox: 81*; aSyn 5UTR inh: 15; BaF3 tox: 79*; APP 5UTR inh: 63*; KLF5 inh confirm: 81*; IEC-6 tox-2: 34*

What do the screens show for `CCCn1c(C)cs/c1=N\C(=S)Nc1ccccc1`?
IEC-6 tox-1: 8; KLF5 inhibitor: 118*; Ba/F3 V617F tox: 5; aSyn 5UTR inh: 2; BaF3 tox: 4; APP 5UTR inh: -25; KLF5 inh confirm: -18; IEC-6 tox-2: 5
